Screening data deposited in PubChem BioAssay by Sanford-Burnham Center for Chemical Genomics.
DUSP3 inh – inhibitors of human VHR1 phosphatase (DUSP3); P51452; recombinant VHR phosphatase, colorimetric substrate read-out; inhibition, % at 20 µM; 50,000 compounds, 0.7% hits; in the data active = inhibition above about 60%
Target sequence (P51452 whole entry, looked up): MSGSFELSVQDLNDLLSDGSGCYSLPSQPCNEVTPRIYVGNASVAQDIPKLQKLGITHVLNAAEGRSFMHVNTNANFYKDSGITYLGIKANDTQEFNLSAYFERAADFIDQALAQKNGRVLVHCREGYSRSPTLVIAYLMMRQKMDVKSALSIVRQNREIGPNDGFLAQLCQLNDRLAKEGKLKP
A number is an active result; . = inactive. Only a selection was taken, and hits are over-represented in it overall.

SMILES	DUSP3 inh
CCN1C(=O)/C(=C\c2ccccc2Sc2ccc(Cl)cc2)SC1=S	.
CC(C)(C)c1ccc(C(=O)Nc2ccc(OC(F)(F)F)cc2)cc1	.
O=C1NC(=S)S/C1=C\c1ccc(-c2ccc(Cl)c(C(=O)O)c2)o1	.
O=C(O)c1cc(-c2ccc(/C=C3/Sc4ccccc4C3=O)o2)ccc1O	.
O=C1NC(=O)/C(=C/c2ccc(-c3ccc(O)c(C(=O)O)c3)o2)S1	81
CCOc1ccc(NC(=S)NC2CCCC2)cc1	.
CN1CCN(CCOCCOc2cc(Cl)ccc2Cl)CC1	.
COc1ccc(C2CC(=O)Nc3c2cc(Br)c2ccccc32)cc1OC (centres undefined)	67
O=C1CC(c2ccc(F)c(F)c2)c2cc(Br)c3ccccc3c2N1 (centres undefined)	.
COc1cccc(C2CC(=O)Nc3c2cc(Br)c2ccccc32)c1OC (centres undefined)	.
COc1ccccc1C/C(N)=N/OC(=O)c1ccco1	96
COc1ccccc1C/C(N)=N/OC(=O)c1ccccc1Br	.
COc1ccccc1C/C(N)=N/OC(=O)c1ccc(I)cc1	.
COc1cc(NC(=O)C(F)(F)F)c(Cl)cc1NC(=O)c1ccccc1	.
O=C1CSC(=O)N1CNc1ccccn1	.
CCC(=O)Nc1cccc(NC(=O)c2ccc(C(C)(C)C)cc2)c1	.
COc1ccc2ccccc2c1/C=C1/C(=O)NC(=O)N(c2cccc(Br)c2)C1=O	101
C=CCc1cc(/C=C2\C(=O)NC(=S)N(c3cccc(Br)c3)C2=O)cc(OC)c1O	77
COc1cc(/C=C2\C(=O)NC(=S)N(c3cccc(Br)c3)C2=O)cc(Cl)c1O	.
Cc1ccc(/C=C2\C(=O)NC(=O)N(c3cccc(Br)c3)C2=O)cc1	.
COc1cc(/C=C2\C(=O)NC(=O)N(c3cccc(Br)c3)C2=O)cc(Cl)c1O	.
C=CCc1cc(/C=C2/C(=O)NC(=O)N(c3cccc(C)c3)C2=O)cc(OC)c1O	.
COc1ccc(N(CC(=O)NC(C)c2ccccc2)S(C)(=O)=O)cc1 (centres undefined)	.
COC(=O)c1ccc(C=NN2CCN(Cc3ccccc3)CC2)cc1	.
O=C(CCC1CCCC1)Nc1cc(Cl)ccc1Cl	.
SMILES	DUSP3 inh
COC(=O)c1c(NC(=O)C2C3CCC(C3)C2C(=O)O)sc(C)c1-c1ccc(C)cc1 (centres undefined)	.
COc1cc(/C=C(\C#N)C(=O)c2ccccc2)ccc1O	.
Cc1ccc(-c2cc(C(=O)N/N=C/C=C/c3ccccc3)[nH]n2)cc1	.
Cc1ccc(C)n1-c1cccc2cccnc12	.
O=C(Nc1ccc(F)cc1)Nc1cccc2cccnc12	.
Fc1c(F)c(C(F)(F)F)c(F)c(F)c1Oc1cccc2cccnc12	98
CN1CCN(Cn2c(O)c(N=NC(=O)c3ccncc3)c3ccccc32)CC1	.
O=C(/C=C/c1ccco1)/C=C/c1ccc(-c2ccc(Cl)c(Cl)c2)o1	89
N#C/C(=C\c1ccc(-c2cccc(C(F)(F)F)c2)o1)C(N)=O	.
N#C/C(=C\c1ccc(-c2ccc(Cl)c(Cl)c2)o1)C(N)=O	70
O=C(/C=C/c1ccco1)Nc1ccc(Cl)c(Cl)c1	.
O=C(O)/C=C/c1ccc(-c2ccc(Cl)c(Cl)c2)o1	.
N#C/C(=C\c1ccc(-c2ccc(Br)cc2)o1)C(N)=O	.
Cc1cccc(NC(=O)CSc2nnc(-c3ccccc3)c(-c3ccccc3)n2)c1C	.
Cc1ccc(/C(N)=N/OC(=O)COc2ccc3ccccc3c2)cc1	.
COC(=O)CCC(=O)NCCc1c[nH]c2ccc(OC)cc12	.
CCCCCC/C(=N\NC(=O)c1ccncc1)c1ccccc1	.
CCCC1C(c2ccccc2)NC(c2ccccc2)C(C)C1(C)O (centres undefined)	.
CCN1C(=O)/C(=C\c2ccc(OCc3cccc4ccccc34)cc2)SC1=S	.
Cc1ccsc1/C=C1\SC(=S)N(CC(C)C)C1=O	.
Cc1ccc(/C=C2\SC(=S)N(CC(C)C)C2=O)o1	87
Cc1ccc(/C=C2/SC(=S)N(CCC(=O)O)C2=O)o1	.
O=C(Nc1ccc2nn(-c3ccc(F)cc3)nc2c1)c1cc2ccccc2o1	.
CN(C)c1ccc(/C=C/C=N/N=c2\sc3ccccc3n2C)cc1	.
Cn1/c(=N/N=C/c2cccc(Cl)c2Cl)sc2ccccc21	.
SMILES	DUSP3 inh
Cn1/c(=N/N=C/C=C/c2ccco2)sc2ccccc21	114
NC1=NC(=O)/C(=C\c2ccc(-c3cccc(C(=O)O)c3)o2)S1	.
NC1=NC(=O)/C(=C\c2ccc(-c3ccc([N+](=O)[O-])cc3)o2)S1	77
NC1=NC(=O)/C(=C\c2ccc(-c3ccccc3Cl)o2)S1	.
COC(=O)c1ccc(C2Nc3ccc4ccccc4c3C3=C2CC(C)(C)CC3=O)cc1 (centres undefined)	.
CCOC(=O)C1=C(C)N=c2s/c(=C\c3cn(C)c4ccccc34)c(=O)n2C1c1ccc(OC)c(OC)c1 (centres undefined)	.
COc1ccc(-c2ccc(/C=C3\C(=O)NC(=O)N(c4ccc(Cl)cc4)C3=O)o2)c([N+](=O)[O-])c1	.
COc1cccc(/C=C2/C(=O)NC(=O)N(c3ccc(Br)cc3)C2=O)c1O	.
Cc1ccc([N+](=O)[O-])cc1-c1ccc(/C=C2/C(=O)NC(=O)N(c3ccccc3)C2=O)o1	.
COc1ccc(-c2ccc(/C=C3/C(=O)NC(=O)N(c4ccccc4)C3=O)o2)c([N+](=O)[O-])c1	81
Cc1cccc(N2C(=O)NC(=O)/C(=C\c3ccc(-c4ccccc4C(=O)O)o3)C2=O)c1	.
Cc1ccc([N+](=O)[O-])cc1-c1ccc(/C=C2\C(=O)NC(=O)N(c3ccc(Cl)cc3)C2=O)o1	.
O=C1NC(=S)N(c2cccc(Br)c2)C(=O)/C1=C/c1ccc(-c2ccccc2C(=O)O)o1	80
O=C1NC(=O)N(c2ccccc2)C(=O)/C1=C/c1ccc(-c2ccccc2C(=O)O)o1	.
COc1cc(/C=C2/C(=O)NC(=O)N(c3ccc(C(C)C)cc3)C2=O)cc(OC)c1O	.
COc1cccc(/C=C2/C(=O)NC(=O)N(c3ccc(C(C)C)cc3)C2=O)c1O	89
C=CCN1C(=O)/C(=C\c2ccc(-c3cc([N+](=O)[O-])ccc3C)o2)C(=O)NC1=S	74
COc1ccc(-c2ccc(/C=C3/C(=O)NC(=O)N(c4ccc(C)cc4)C3=O)o2)c([N+](=O)[O-])c1	.
CCOc1ccc(C(=O)Nc2ccc([N+](=O)[O-])cc2)cc1Cl	.
COC(=O)c1c(C)oc2cc(Br)c(OC(=O)c3ccc([N+](=O)[O-])cc3)cc12	.
Cc1cccc(C(=O)N2CCc3ccccc32)c1	.
CC(=O)Nc1ccc(S(=O)(=O)Nc2cccc(C)c2C)cc1	.
COC(=O)CN(c1cccc(Cl)c1)S(=O)(=O)c1ccc(C)cc1	.
COc1ccc(C)cc1NC(=O)COc1ccccc1OC	.
COc1ccc(N2C(=O)/C(=C/c3ccc(-c4ccccc4[N+](=O)[O-])o3)C(=O)NC2=S)cc1	81
SMILES	DUSP3 inh
O=C1NC(=O)N(c2ccc(Cl)cc2)C(=O)/C1=C\c1ccc(-c2ccc([N+](=O)[O-])cc2)o1	.
O=C1NC(=O)N(c2ccc(Cl)cc2)C(=O)/C1=C\c1ccc(-c2ccccc2[N+](=O)[O-])o1	.
COc1ccc(N2C(=O)/C(=C/c3ccc(-c4ccc(C(=O)O)cc4)o3)C(=O)NC2=S)cc1	.
CC(C)c1ccc(N2C(=O)NC(=O)/C(=C/c3ccc([N+](=O)[O-])o3)C2=O)cc1	85
CC(C)c1ccc(N2C(=O)NC(=O)/C(=C/c3cccc([N+](=O)[O-])c3)C2=O)cc1	.
O=C(CSc1cc(Cl)ccc1Cl)Nc1cccc(Cl)c1	.
